Shown are actives, neighbours in structure and some others; about 31% of the full set was active somewhere.
CYP2C9 inh – blocks human cytochrome P450 2C9 | P11712 | CYP2C9 Supersomes, luciferin-H conversion, luminescence | inhibition, % at 5 µM | hit rate 20% among 96,000 | AID 777;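 active = blocking of liver enzyme CYP2C9 beyond about 50% at 5 µM, limit read from the data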
Target sequence (P11712 whole entry, looked up): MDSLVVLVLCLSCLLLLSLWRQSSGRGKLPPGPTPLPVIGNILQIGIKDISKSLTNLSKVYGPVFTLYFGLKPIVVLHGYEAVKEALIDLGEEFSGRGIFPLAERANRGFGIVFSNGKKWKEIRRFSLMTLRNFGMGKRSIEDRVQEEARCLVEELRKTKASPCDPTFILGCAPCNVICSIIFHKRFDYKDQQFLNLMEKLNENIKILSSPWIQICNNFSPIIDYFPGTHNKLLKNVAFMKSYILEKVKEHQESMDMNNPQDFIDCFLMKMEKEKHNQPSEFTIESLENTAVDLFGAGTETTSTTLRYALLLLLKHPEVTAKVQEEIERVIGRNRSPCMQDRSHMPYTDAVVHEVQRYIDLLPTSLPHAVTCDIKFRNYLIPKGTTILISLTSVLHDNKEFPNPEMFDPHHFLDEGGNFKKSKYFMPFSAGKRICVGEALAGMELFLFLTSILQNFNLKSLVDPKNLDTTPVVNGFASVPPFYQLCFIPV
CYP2C9 act – activators of human CYP2C9. P11712. recombinant CYP2C9, luciferin-H conversion, luminescence; stronger effect = higher value; factor 1 = untreated enzyme, 0 = blocked. activation factor at 5 µM. hit rate 1.4% among 96,000. AID 1024;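 active = activation factor of 2 or more for CYP2C9 at a 5 µM dose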;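 note: 0 = sulfaphenazole-blocked wells and 1 = vehicle-only wells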
CYP2C19 inh – blocks human cytochrome P450 2C19; hit rate 21% among 96,000; inhibition, % at 5 µM; AID 778; CYP2C19 Supersomes, luciferin-H EGE luminescence, 30 min;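 active = CYP2C19 inhibition above a set limit at 5 µM in the primary screen, cut at about 50% in these data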;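 note: plate controls were negative control wells for no effect and 2.5 mM tranylcypromine positive control for full effect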
CYP2C19 activ – increases human CYP2C19 enzyme activity. recombinant CYP2C19, luciferin-H EGE luminescence; stronger effect = higher value; 0 = fully inhibited enzyme, 1 = untreated enzyme. 96,000 tested, under 10 active. activation factor at 5 µM. P33261. AID 1025;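 active = activation factor of at least 2 at 5 µM in the primary screen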;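 note: 0 = wells with 2.5 mM tranylcypromine and 1 = vehicle-only wells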
Starred values were filed as active, the others as inactive.

SMILES	CYP2C9 inh	CYP2C9 act	CYP2C19 inh	CYP2C19 activ
O=C(CSc1ccc2c(c1)OCCO2)Nc1ncc(Cl)cc1Cl	82*	0.2	76*	0.2
CCCCn1c(NCc2ccccc2O)nc2ccccc21	30	0.7	50	0.5
Cc1ccc(S(=O)(=O)Cc2ccc(C(=O)NCc3ccc4c(c3)OCO4)o2)cc1	98*	0	84*	0.2
Cc1nc2ncnn2c(C)c1CCC(=O)O	11	0.9	-3	1
Cc1ccc(-c2noc(CN(C(=O)c3cccs3)C(C)C)n2)cc1	74*	0.3	45	0.6
CC(C)(C)SCCNC(=O)COc1ccccc1	13	0.9	29	0.7
Cc1c2cnn(-c3ccccc3)c(=O)c2c(C)n1CCCC(=O)N1CCN(c2ncccn2)CC1	36	0.6	41	0.6
O=C(OCC(=O)c1ccc[nH]1)c1ccc(S(=O)(=O)N2CCCCCC2)cc1	28	0.7	4	1
O=C(Oc1ccccc1)c1ccc(-n2cnnn2)cc1	22	0.8	69*	0.3
Cc1cc(Nc2ccccc2)n(-c2ccccc2)n1	75*	0.3	90*	0.1
CC1CCCC(C)N1C(=O)c1cc(F)c(F)cc1Cl (stereo not drawn)	8	0.9	59*	0.4
CCOc1ccc(Nc2oc(-c3ccc(Cl)cc3)nc2C#N)cc1	38	0.6	34	0.7
O=c1ccnc(SCc2ccccc2Cl)[nH]1	60*	0.4	-2	1
O=C(N1CCOCC1)N1CCN(c2ccccc2F)CC1	-9	1.1	11	0.9
CCOC(=O)CNC(=O)Nc1cc(C(C)(C)C)nn1-c1ccccc1	28	0.7	30	0.7
Cc1cc(C)c(S(C)(=O)=O)c(Oc2ccccc2C)n1	8	0.9	22	0.8
CCN(CC)c1ccc(NC(=O)C2CCCN(S(=O)(=O)c3cccnc3)C2)c(C)c1 (stereo not drawn)	8	0.9	27	0.7
CCOC(=O)N1CCC(n2c(SCC(=O)NCCC3=CCCCC3)nc3ccccc3c2=O)CC1	68*	0.3	58*	0.4
CC(=O)c1ccc(NC(=O)CSCC(=O)Nc2ccc3ccccc3c2)cc1	55*	0.5	15	0.8
O=C1CN(C(=O)CN2CCOCC2)C(c2ccccc2)c2cc(Br)ccc2N1 (stereo not drawn)	68*	0.3	65*	0.4
Cc1ccc(CNC(=O)Cn2c([N+](=O)[O-])cnc2C)cc1	0	1	3	1
CC(C)C1C(C#N)=C(N)Oc2n[nH]c(-c3ccc4ccccc4c3)c21 (stereo not drawn)	23	0.8	6	0.9
COCCCn1c(-c2ccc(Cl)cc2)n[nH]c1=S	35	0.7	77*	0.2
CCn1c(=O)cc(SCC(=O)NCc2cccnc2)c2ccccc21	-19	1.2	5	0.9
Cc1sc2nc3n(c(=O)c2c1C)Cc1ccccc1-3	12	0.9	6	0.9
SMILES	CYP2C9 inh	CYP2C9 act	CYP2C19 inh	CYP2C19 activ
O=C(CCCOc1ccc(Cl)cc1)N1CCCCC1	40	0.6	98*	0
Cc1ccc(C(=O)N/N=C/c2nc3ccccc3n2C)cc1	21	0.8	19	0.8
CC(C)[C@H](N)c1nnc(SCc2ccc(Cl)cc2)o1	15	0.8	96*	0
O=C(Nc1ccc2c(c1)OCO2)c1cccc(Cl)c1	22	0.8	70*	0.3
CC1Cc2cc(-c3csc(NC(=O)Cc4cccs4)n3)ccc2N1S(C)(=O)=O (stereo not drawn)	92*	0.1	77*	0.2
O=c1[nH]n(Cc2ccccc2)c(=O)c2ccccc12	41	0.6	72*	0.3
Nc1cc(=O)[nH]c(SCC(=O)N2CCc3ccccc3C2)n1	-30	1.3	-21	1.2
CCOC(=O)c1cnn(-c2cccc(Cl)c2)c1N	42	0.6	62*	0.4
CCCCSc1nc2c(c(=O)[nH]1)CCC2	16	0.8	14	0.9
CCOC(=O)/C(C#N)=C1/C=CN(c2ccc(C)cc2)C=N1	33	0.7	-1	1
CCOC(=O)c1nn(-c2ccccc2)c(=O)c2c(N)scc12	5	1	7	0.9
N#Cc1c(NC(=O)CN2CCN(S(=O)(=O)c3ccc4c(c3)OCCO4)CC2)sc2c1CCC2	8	0.9	14	0.9
CC(C)(c1ccccc1)c1ccc(OCCCNCCO)cc1	-14	1.1	20	0.8
COc1ccc(C(=O)c2cc3ccc(O)cc3oc2=O)cc1	35	0.7	63*	0.4
Cc1cc(NCCN2CCOCC2)n2nc(C)c(-c3ccc(Cl)cc3)c2n1	57*	0.4	46	0.5
COc1ccc(-c2noc(COc3ccccc3OC)n2)cc1OC	-73	1.7	78*	0.2
COc1ccc(N2CCN(c3oc(-c4ccc(OC)c(OC)c4)nc3C#N)CC2)cc1	34	0.7	48	0.5
CCN1CCN(c2nc3c(C)cccn3c(=O)c2/C=C(\C#N)S(=O)(=O)c2ccc(C)cc2)CC1	89*	0.1	33	0.7
O=C(c1ccc(Br)cc1)N1CCN(S(=O)(=O)c2ccccc2)CC1	42	0.6	70*	0.3
O=C1CC(N(CCc2ccccc2)C(=S)Nc2cc(Cl)ccc2Cl)C(=O)N1c1c(Cl)cccc1Cl (stereo not drawn)	54*	0.5	8	0.9
O=C1CCCCCCC1Sc1ccccc1[N+](=O)[O-] (stereo not drawn)	-16	1.2	50*	0.5
CNS(=O)(=O)c1cc(C(=O)NCc2ccco2)ccc1Cl	-56	1.6	-22	1.2
Cc1ccccc1S(=O)(=O)Cc1ccc(C(=O)O)o1	-13	1.1	-16	1.2
Cc1nc(NC(=O)c2ccccc2)sc1-c1csc(N)n1	54*	0.5	19	0.8
CCOC(=O)CSc1ccc(-c2nc3ccccc3[nH]2)cn1	17	0.8	30	0.7
SMILES	CYP2C9 inh	CYP2C9 act	CYP2C19 inh	CYP2C19 activ
CN(C)c1nc(OCCNC(=O)Nc2ccccc2)nc(N2CCOCC2)n1	80*	0.2	53*	0.5
COc1cc(NC(=O)C2CCCN2C(=O)OCc2ccccc2)cc(OC)c1 (stereo not drawn)	14	0.9	32	0.7
Cc1cccc(-n2c(CNC(=O)c3ccccc3)nnc2SCC(=O)Nc2nccs2)c1	7	0.9	-14	1.1
CC1CC2(CCCCC2)N2C(=O)C(=O)c3cccc1c32 (stereo not drawn)	16	0.8	34	0.7
CCOC(=O)Cc1csc(NC(=O)COc2ccc(N(C)S(=O)(=O)c3cccs3)cc2)n1	95*	0.1	96*	0
C1=C(c2ccccc2)CCN(c2ncnc3nc[nH]c23)C1	17	0.8	54*	0.5
Cc1ccc(NC(=O)CCc2ccc(S(=O)(=O)N3CCOCC3)cc2)c(C)c1	65*	0.3	51*	0.5
CC(C)(C)NC(=O)Cn1c(SCC(=O)NC2CCCCC2)nc2ccccc21	-12	1.1	-3	1
O=C(CN1CCOCC1)NCc1ccccc1	-6	1.1	19	0.8
C=CCn1nnnc1SCC(=O)Nc1ccccc1C(=O)OC	42	0.6	91*	0.1

High-throughput results (PubChem)
